Assay outcomes from PubChem.
A selection: hits, their analogues and other compounds. The true share with any hit is near 2.7%.
S1P1 ag – S1P1 (human) receptor agonism; activation, % at 4.5 µM; P21453; AID 1044; actives 1.5% (n = 16,000); S1P1 agonist cell-based reporter assay; in the data active = activation above about 80%
rat GALR2 agon – GALR2 (rat) receptor agonism; actives 0.5% (n = 16,000); cell-based GALR2 agonist screen; activation, % at 10 µM; O08726; in the data active = activation above about 15%
Target sequence (O08726 whole entry, looked up): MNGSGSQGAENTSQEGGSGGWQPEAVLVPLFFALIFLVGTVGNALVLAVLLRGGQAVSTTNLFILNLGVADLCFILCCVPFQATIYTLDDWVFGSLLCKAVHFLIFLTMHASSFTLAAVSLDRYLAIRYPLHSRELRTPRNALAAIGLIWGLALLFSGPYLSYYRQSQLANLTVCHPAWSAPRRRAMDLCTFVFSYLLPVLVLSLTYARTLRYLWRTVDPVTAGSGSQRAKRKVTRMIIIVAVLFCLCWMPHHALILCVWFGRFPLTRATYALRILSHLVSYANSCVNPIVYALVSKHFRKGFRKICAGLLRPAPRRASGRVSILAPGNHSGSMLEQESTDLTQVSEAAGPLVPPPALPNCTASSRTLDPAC
PME-1 Maybridge – inhibitors of human PME-1 in Maybridge library. recombinant PME-1, FP-Rh probe fluorescence polarization. inhibition, % at 9 µM. actives 0.5% (n = 16,000). AID 2291; in the data active = inhibition above about 30%
Numbers stand for hits; n = inactive.

SMILES | S1P1 ag | rat GALR2 agon | PME-1 Maybridge
Cc1onc(-c2ccccc2)c1CNS(=O)(=O)c1ccc2c(c1)CCO2 | n | n | n
CC(=O)/C(=C\N(C)C)Sc1ccccn1 | n | n | n
COc1cccc(/C=N/NC(=O)CC#N)c1OC | n | n | n
S=C(NNc1c(Cl)cncc1Cl)Nc1ccc(Cl)cc1Cl | 119 | n | n
CC(C)N(Cc1ccccc1)S(=O)(=O)c1ccc2c(c1)CCO2 | n | n | n
Cc1c(C#N)c(NC(=O)c2cccs2)n(CC2CC2)c1C | n | n | n
O=C(Nc1nnc(Sc2ccnc3cc(Cl)ccc23)s1)C1CC1 | n | n | n
CC(=O)Nc1ccccc1Sc1ccc([N+](=O)[O-])c(Sc2ccccc2NC(C)=O)n1 | n | n | n
CCCc1c(C(=O)Nc2ccc3ccccc3n2)cnn1-c1ccccc1 | 96 | n | n
O=C(Nc1ccccc1)OCc1cc(-c2ccccc2)c(C(F)(F)F)s1 | 94 | n | n
FC(F)(F)c1cc(N=NN2CCOCC2)cc(C(F)(F)F)c1 | n | n | n
CC1CC(=O)Nc2ccccc2N1C(=O)c1ccc(F)cc1F (stereo not given) | n | n | n
CC(=O)CSc1ccc(OCC(F)(F)F)c(C#N)c1OCC(F)(F)F | n | n | n
O=C(CSC1=NCCS1)NC1Cc2ccccc2C1 | n | n | n
Cc1onc(-c2c(Cl)cccc2Cl)c1C(=O)ON1C(=O)c2ccccc2C1=O | n | n | n
COC(=O)c1ccc(OC)c(C#N)c1 | n | n | n
O=C(Nc1ccccc1)Nc1ccccc1Sc1nccc(C(F)(F)F)n1 | n | n | n
CN(C)n1cccc1/C=C(\C#N)S(C)(=O)=O | n | n | n
Nc1ccc(C(F)(F)F)cc1N | n | n | n
O=C(CSc1ccccn1)Nc1ccccc1Sc1nccc(C(F)(F)F)n1 | 84 | n | n
CN(C)CCNc1nc(-c2ccccc2)nc2ccccc12 | n | n | n
O=c1/c(=C/c2ccccc2)sc2nnc(-c3cccs3)n12 | n | n | n
Cc1ccsc1/C=C/C(=O)O/N=C(\N)c1ccc(C(F)(F)F)cc1 | 100 | n | n
CCOC(=O)CN/C(SC)=C(/C#N)C(=O)c1cccs1 | n | n | n
Cc1cc(-c2noc(-c3ccccc3)n2)no1 | n | n | n
SMILES | S1P1 ag | rat GALR2 agon | PME-1 Maybridge
N#C/C(=C\Nc1cc(C(F)(F)F)cc(C(F)(F)F)c1)S(=O)(=O)c1ccc(Cl)cc1 | 87 | n | n
CSC(=NC#N)N1CCN(c2c([N+](=O)[O-])cc(C(F)(F)F)cc2[N+](=O)[O-])CC1 | n | n | n
Cc1cc(N=Nc2cccc(C(F)(F)F)c2)ccc1N | 101 | n | n
Cc1nc(N)nc2c1CSCC2 | n | n | n
CCOC(=O)CCn1c(=S)n(CCC(=O)OCC)c2ccccc21 | n | n | n
COc1ccc(N=c2scc(C)n2C(=O)c2ccccc2Cl)cc1 | n | n | n
Cc1ccc(S(=O)(=O)NC(=O)NC2CCCc3ccccc32)cc1 (stereo not given) | n | n | n
O=C1CSc2ccc(C(F)(F)F)cc2N1Cc1c(Cl)cccc1Cl | n | n | 37
CCOC(=O)c1cc2c(c(CSc3ccc(Cl)cc3)c1)OCOC2 | n | n | n
O=c1c2cccc3cccc(sc4cccc5cccc1c54)c32 | n | n | n
O=C1Nc2cc(C(F)(F)F)ccc2Oc2ccsc21 | n | n | n
CN(C)c1ccc(C2CC(=O)c3ccccc3N2)cc1 (stereo not given) | n | n | n
O=[N+]([O-])c1ccc(OS(=O)(=O)c2cccc3nsnc23)cc1 | n | 47 | n
COc1ccc(NC(=O)C(=O)/C=C(\O)c2ccccc2)cc1 | n | n | n
Oc1c(Cl)cc(Cl)cc1C1Nc2cc(Cl)c(C(F)(F)F)cc2N1 (stereo not given) | 106 | n | n
OCCCNNC(=S)Nc1ccc(Cl)cc1Cl | n | n | n
COC(=O)COc1ccc(SC(F)(F)F)cc1 | n | n | n
O=C(Nc1ccc2c(c1)OCCO2)c1cncc(-c2cccs2)c1 | n | n | n
CC(=O)/C(=C\N(C)C)SCc1ccccc1C | 97 | n | n
Cc1nc(CO/N=C(/N)c2ccc(C(F)(F)F)cc2)cs1 | n | n | n
c1ccc(-c2nc(-c3ccc(-c4ccon4)s3)no2)cc1 | 87 | n | n
O=c1oc(C(O)(c2ccccc2)c2ccccc2)nc2ccccc12 | n | n | n
NNC(=O)CNS(=O)(=O)c1cccc2nsnc12 | n | n | n
Cc1cc(C)c(N=C(N)NN)cc1C | n | n | n
CCCCOC(=O)NC(NN1CCN(C)CC1)(C(F)(F)F)C(F)(F)F | n | n | n
SMILES | S1P1 ag | rat GALR2 agon | PME-1 Maybridge
CC(C)(C)OC(=O)N1CCN(C(=O)Nc2ccc(C(F)(F)F)cc2)CC1 | n | n | n
COc1cccc(NC(=S)NNc2ccc([N+](=O)[O-])cc2)c1 | n | n | n
CN1CCN(c2ccc(NC(=O)Nc3ccc(C(F)(F)F)cc3)cc2)CC1 | n | n | 36
O=S(=O)(Nc1cc(C(F)(F)F)cc(C(F)(F)F)c1)c1cccc2nsnc12 | 89 | n | n
Cc1onc(-c2c(F)cccc2Cl)c1C(=O)NC(=S)N=S(C)(=O)c1ccc(Cl)cc1 (stereo not given) | n | n | n
CCCc1c(C(=O)Nc2ncn[nH]2)cnn1-c1ccccc1 | n | n | n
O=C(CSc1c(F)c(F)c(C(=O)O)c(F)c1F)c1cccc([N+](=O)[O-])c1 | n | n | n
O=[N+]([O-])c1cc(C(F)(F)F)cc([N+](=O)[O-])c1N1CCSCC1 | 99 | n | n
Cc1c(S(=O)(=O)c2ccc(Cl)cc2)csc1C(=O)Nc1ccc(F)cc1F | n | 22 | n
CN(C)C(=O)c1cc(-c2ccccc2)c(C(F)(F)F)s1 | n | n | n
O=C(Cc1cccs1)Nc1ccc(OC(F)(F)F)cc1 | n | n | n
CS(=O)(=O)/C(C#N)=C/c1cccn1S(=O)(=O)c1ccccc1 | n | n | 31
Cn1cc(S(=O)(=O)NCc2ccc3c(c2)OCO3)c(C(F)(F)F)n1 | n | n | n
COc1ccccc1C1CCN(c2ccc(CO)cc2[N+](=O)[O-])CC1 | 92 | n | n
O=S(=O)(c1cc(Br)c(Cl)s1)N1C=CC(C(F)(F)F)=NCC1 | n | n | n
Cn1nc(C(C)(C)C)cc1C(=O)NCc1ccc2c(c1)OCO2 | 84 | n | n
CC(=O)N1CC(c2cnc(-c3ccccc3)c(C)c2)C=C(C)C1c1ccccc1 (stereo not given) | n | n | n
O=C1C=CC(=O)N1c1cc(C(F)(F)F)ccc1Cl | n | n | n
Cc1noc(C)c1S(=O)(=O)N(Cc1ccccc1)C(C)C | n | 47 | n
CS(=O)(=NS(=O)(=O)c1cccc2nsnc12)c1ccc(Cl)cc1 (stereo not given) | n | n | n
FC(F)(F)c1cc(-c2nsc(N3CCOCC3)n2)cc(C(F)(F)F)c1 | n | 22 | n
O=S(=O)(Nc1ccc(C(F)(F)F)cc1Cl)c1cc(Br)c(Cl)s1 | 113 | n | n
O=c1cc(Nc2ccc(OC(F)(F)F)cc2)c2ccccc2o1 | n | n | 54
CCOC(=O)CC(=O)Nc1ccn(C)n1 | n | n | n
O=[N+]([O-])c1cc(/C=N/Nc2ccc(Br)c(Cl)c2)cs1 | n | n | n
CN(C)/C=C/C=c1/c(=O)c2cccc3cccc1c32 | 102 | n | n
N#C/C(=C\Nc1cccnc1)S(=O)(=O)c1ccc(Cl)cc1 | n | n | n
O=C(Cc1ncon1)Nc1ccc(F)c(Cl)c1 | n | n | n
Cc1c(S(=O)(=O)c2ccc(Cl)cc2)csc1C(=O)Nc1ccc2c(c1)COCO2 | n | n | n
